Source: the supplement of paper PMC10412459

Tested on: K562 SF3B1 K700E vs K562 SF3B1 WT
Test: surviving fraction ratio K562 SF3B1 K700E / K562 SF3B1 WT (each relative to DMSO); higher = less selective killing of SF3B1 K700E cells
Conditions: 5 days
Experimental: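 Drug-sensitivity screen of an in-house 80-compound library in isogenic K562 SF3B1 K700E versus SF3B1 WT cells. 250 cells/well in 384-well plates were exposed 24 h after seeding to 0.5-1000 nM compound for 5 days, and viability was read by CellTiter-Glo. Surviving fraction is relative to DMSO, and the value is the ratio of surviving fraction in K700E to WT cells; the paper calls ratio <0.6 with P<0.01 selective.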

SMILES	surviving fraction ratio K562 SF3B1 K700E / K562 SF3B1 WT (0.1nM)	surviving fraction ratio K562 SF3B1 K700E / K562 SF3B1 WT (0.2nM)	surviving fraction ratio K562 SF3B1 K700E / K562 SF3B1 WT (1nM)	surviving fraction ratio K562 SF3B1 K700E / K562 SF3B1 WT (2nM)	surviving fraction ratio K562 SF3B1 K700E / K562 SF3B1 WT (10nM)	surviving fraction ratio K562 SF3B1 K700E / K562 SF3B1 WT (20nM)	surviving fraction ratio K562 SF3B1 K700E / K562 SF3B1 WT (100nM)	surviving fraction ratio K562 SF3B1 K700E / K562 SF3B1 WT (200nM)	surviving fraction ratio K562 SF3B1 K700E / K562 SF3B1 WT (0.5nM)	surviving fraction ratio K562 SF3B1 K700E / K562 SF3B1 WT (5nM)	surviving fraction ratio K562 SF3B1 K700E / K562 SF3B1 WT (50nM)	surviving fraction ratio K562 SF3B1 K700E / K562 SF3B1 WT (500nM)	surviving fraction ratio K562 SF3B1 K700E / K562 SF3B1 WT (1000nM)
C[C@]12O[C@H](C[C@]1(O)CO)n1c3ccccc3c3c4c(c5c6ccccc6n2c5c31)CNC4=O [lestaurtinib]	0.691	0.885	0.8	0.895	0.877	0.855	0.823	0.907					
C[C@@H]1CN(CC(=O)Nc2ccc3c(c2)Cc2cccc(-c4cc(=O)cc(N5CCOCC5)o4)c2S3)C[C@H](C)O1			1.04		0.896		0.96		0.976	0.887	1.08	0.878	0.865
COc1cc2c(cc1O)CC[C@@H]1[C@@H]2CC[C@]2(C)[C@@H](O)CC[C@@H]12 [2-methoxyestradiol]			0.733		0.851		0.595		0.765	0.666	0.706	0.626	1.48
COCC[n+]1c2c(n(Cc3cnccn3)c1C)C(=O)c1ccccc1C2=O			0.805		1.8		0.899		0.819	1.33	1.14	0.84	0.809
CCc1cc(Nc2nccc(-c3c(-c4ccc(OC)c(C(=O)Nc5c(F)cccc5F)c4)nc4ccccn34)n2)c(OC)cc1N1CCC(N2CCN(S(C)(=O)=O)CC2)CC1			0.921		0.907		0.805		0.969	0.92	0.817	0.824	0.842
